Anthrax LF inh2: Bacillus anthracis LF protease inhibitors, primary screen, biochemical, multiplex microsphere, MLPCN library; AID 588501, 2011; inhibition, % at 10 µM; 360,000 compounds, 0.12% hits; multiplex microsphere protease cleavage assay
Target sequence (P15917 whole entry, looked up): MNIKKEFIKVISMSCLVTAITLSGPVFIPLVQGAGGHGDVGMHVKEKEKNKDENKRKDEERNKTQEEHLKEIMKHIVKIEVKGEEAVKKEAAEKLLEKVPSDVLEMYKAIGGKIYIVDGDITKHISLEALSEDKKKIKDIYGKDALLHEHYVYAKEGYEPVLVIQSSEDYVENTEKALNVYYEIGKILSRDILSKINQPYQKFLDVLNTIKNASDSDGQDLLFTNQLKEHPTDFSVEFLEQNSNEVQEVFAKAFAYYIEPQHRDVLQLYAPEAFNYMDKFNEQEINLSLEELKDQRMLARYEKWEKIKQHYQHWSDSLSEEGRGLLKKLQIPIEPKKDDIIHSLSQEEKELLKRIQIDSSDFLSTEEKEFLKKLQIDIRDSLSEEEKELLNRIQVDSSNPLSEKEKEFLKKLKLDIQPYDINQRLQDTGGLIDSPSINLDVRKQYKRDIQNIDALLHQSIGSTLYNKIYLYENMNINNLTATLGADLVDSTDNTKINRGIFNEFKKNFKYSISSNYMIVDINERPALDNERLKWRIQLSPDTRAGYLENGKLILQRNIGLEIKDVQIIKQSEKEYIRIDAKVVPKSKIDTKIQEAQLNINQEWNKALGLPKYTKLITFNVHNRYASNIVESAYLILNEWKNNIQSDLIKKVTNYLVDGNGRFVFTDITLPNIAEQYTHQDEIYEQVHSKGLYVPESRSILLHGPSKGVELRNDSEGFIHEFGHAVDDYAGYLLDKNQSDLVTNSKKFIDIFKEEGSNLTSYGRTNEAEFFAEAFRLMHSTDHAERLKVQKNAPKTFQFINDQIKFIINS
BoNT F protease: BoNT/F light chain protease inhibitors, primary screen, biochemical, flow cytometry, MLPCN library | Multiplex microsphere protease cleavage assay | inhibition, % at 10 µM | 360,000 compounds, 0.22% hits | AID 588497, 2011; in the data active means inhibition above about 35%, passing the limit was not always enough; inconclusive means no clear call, values can overlap the other calls
Autofluor counter: flagged as autofluorescent in microsphere protease counterscreen; compound autofluorescence counterscreen, microsphere flow cytometry; active compounds read high; fluorescence intensity (concentration not given with the values); 360,000 compounds, 3.1% hits; in the data active means fluorescence intensity above about 16000; inconclusive means no clear call, values can overlap the other calls
BoNT A protease: BoNT/A light chain protease inhibitors, primary screen, biochemical, flow cytometry, MLPCN library; Botulinum neurotoxin type A light chain protease (Clostridium botulinum A str. ATCC 3502); multiplex microsphere protease substrate cleavage; inhibition, % at 10 µM; 360,000 compounds, 0.17% hits; AID 588499, 2011
Large screens that a line does not name were inactive. Rows were chosen to be rich in hits. Some 3.5% of all compounds tested hit in one or more screens of this group. Unless noted, no stated cut-off is given here; in the data, active means inhibition above about 30%; inconclusive means no clear call, values can overlap the other calls; inactive means below that.

COc1ccc(CCn2c(SCC(=O)Nc3cc(C)on3)nc3ccsc3c2=O)cc1OC	Autofluor counter 19488
O=C(NC(Cc1ccccc1)C(=O)O)c1ccccc1 (centres undefined)	none
CCC1CCCCN1CCCNC(=O)CSc1nc2nc(C)c(Cc3ccc(C)cc3)c(C)n2n1 (centres undefined)	none
CCOc1ccc(C(=O)NC2CCN(S(=O)(=O)c3ccccc3)CC2)cc1	BoNT F protease 37.5
CC1CCc2c(sc(NC(=O)C(=O)NCc3ccco3)c2C#N)C1 (centres undefined)	Autofluor counter 20783, BoNT A protease inconclusive
COc1ccc(F)cc1-c1cc(NC(C)=O)c2ncc(-c3cccc(C(F)(F)F)c3)n2c1	none
Cc1cccc(-n2c(N)cc(=O)nc2SCC(=O)Nc2cc(C)on2)c1	none
CN1C(=O)C2(OCC(CO)([N+](=O)[O-])CO2)c2ccccc21 (centres undefined)	none
CC1=CC(=C2C(=O)NC(=O)NC2=O)C=C(C(F)(F)F)N1C(C)C	Autofluor counter 21183
O=C1C2C3C=CC(C3=C(c3ccccc3)c3ccccc3)C2C(=O)N1CCO (centres undefined)	Autofluor counter 16812
O=C(Nc1ccc2c(c1)OCO2)C1COc2ccccc2O1 (centres undefined)	none
CCc1c(O)nc(SCC(N)=O)n(-c2ccccc2F)c1=O	none
O=C1c2ccccc2C(=O)C1Cc1cccc2ccccc12	Autofluor counter 21890
COc1ccc(CN2CCN(C(=O)c3cc(OC)c(OC)c(OC)c3)CC2)cc1OC	Autofluor counter 22314, BoNT A protease inconclusive
O=C(NC1CCCCC1)c1ccc(S(=O)(=O)N2CCCC2)cc1	Autofluor counter 16946, BoNT A protease inconclusive
CCOC(=O)c1[nH]c2ccccc2c1NC(=O)c1ccc(S(=O)(=O)N(C)C)cc1	none
O=C(Cc1cccs1)NCc1ccccc1F	Autofluor counter 21726
Cc1noc(C)c1CSc1nnc(-c2ccccc2)n1N	none
O=C(COC(=O)c1cccc(OC(F)F)c1)Nc1ncccn1	none
Cc1ccccc1N1C(=O)CC(=O)NC1=O	Autofluor counter 21951
O=C(Nc1c(F)cc(F)cc1Br)c1ccco1	BoNT A protease inconclusive
O=C(OCn1ncc(Br)c(Br)c1=O)c1ccccc1Cl	none
CCOc1ccc(C(=S)N2CCOCC2)cc1OCC	Autofluor counter 23260
CCCCNC(=O)c1ccc(S(=O)(=O)c2ccc(Cl)cc2)c(NC(C)=O)c1	Autofluor counter 21746
O=C(NCc1ccco1)C1Cc2ccccc2CN1S(=O)(=O)c1ccccc1F (centres undefined)	Autofluor counter 23284
O=[N+]([O-])c1ccc(-c2cnc[nH]2)cc1	BoNT F protease inconclusive
Nc1c(-c2ccc(Cl)cc2)cnc2ncnn12	Autofluor counter 23393
O=C(N/N=C/c1ccccc1[N+](=O)[O-])c1ccc2nc[nH]c2c1	Anthrax LF inh2 inconclusive, BoNT F protease 49
CN(C)C(=C(C#N)C#N)N1CCN(c2ccc(Cl)c(Cl)c2)CC1	Autofluor counter 20347
COc1ccc(NC(=O)N2CCc3ccccc32)cc1	none
CC/C(=N\NC(N)=O)c1c(O)[nH]c(=O)[nH]c1=O	BoNT F protease inconclusive, Autofluor counter inconclusive
CCOc1ccc(C(=S)N2CCCC2)cc1OC	none
CC(C)c1ccccc1NC(=S)NCc1ccncc1	none
COc1ccc(NC(=O)N(C)[C@H]2C[C@H]3c4[nH]c5ccc(-c6cccc(C)c6)cc5c4CCN3C[C@H]2[C@H](C)O)cc1	none
Cc1ccc(Oc2ccccc2/C=N/O)cc1	none
O=C1/C(=C\c2cc(Cl)c(O)c(Cl)c2)SC(=S)N1Cc1ccccc1	Autofluor counter 17886
CSc1nnc(C)c(=O)[nH]1	Autofluor counter 25237
CSc1nnc2c(=O)[nH]c(=O)n(C)c2n1	none
CCOC(=O)N1CCC(n2c(SCC(=O)NCCC3=CCCCC3)nc3ccccc3c2=O)CC1	Autofluor counter 19812
N#Cc1ccc(Oc2ncccn2)cc1	none
CC(=O)Nc1ccc(NC(=S)NC(=O)c2ccc([N+](=O)[O-])cc2)cc1	none
CC(=NNC(=S)N1CCCCC1)c1ccccn1	Anthrax LF inh2 87, BoNT F protease 73
COc1ccc(C(C)n2c(C)c3c(C)nnc(C)c3c2C)cc1 (centres undefined)	Autofluor counter 16371
COc1ccc(CN2CCN(c3ccccc3OC)CC2)c(OC)c1	none
COc1ccc(N2C(=O)CC(N3CCC(O)(c4ccc(Cl)cc4)CC3)C2=O)cc1 (centres undefined)	Autofluor counter 16898, BoNT A protease inconclusive
Cc1cnc(C(=O)OCC(=O)c2c[nH]c3ccccc23)cn1	BoNT F protease inconclusive
Cc1c(NC(=O)c2cc(-n3cnnc3)ccc2Cl)cccc1-c1nc2ccccc2o1	none
Cc1cccc(C)c1OCCCCc1c(C)n[nH]c1C	Autofluor counter 22821
CSCCC(N=Cc1c(O)n(-c2ccc(Br)cc2)c(=O)[nH]c1=O)C(=O)OC(C)(C)C (centres undefined)	Autofluor counter 21352, BoNT A protease inconclusive
CCc1nc(N2CCN(C(=S)NCCCOC)CC2)c2c3c(sc2n1)CCCC3	none
COCCNC(=O)c1ccc(-n2c(SCc3cc(F)ccc3F)nc3ccccc3c2=O)cc1	none
O=C(NCc1ccccc1)c1noc2c1CCCCC2	Autofluor counter 16329
O=C(NCc1ccco1)c1cccc(S(=O)(=O)N2CCCC2)c1	none
COc1cccc2cc(C(=O)Nc3ccc(S(=O)(=O)NCC4CCCO4)cc3)c(=O)oc12 (centres undefined)	Autofluor counter 24536
Cc1ccc(NC(C#N)c2ccccc2OCc2ccccc2)cc1 (centres undefined)	Autofluor counter 23322, BoNT A protease inconclusive
CC(=O)Nc1nc(COc2ccc3ccccc3c2)cs1	Autofluor counter 23460
Cc1sc2nc3c4ccccc4c(NCc4ccco4)nn3c(=O)c2c1C	none
COc1ccc(-c2cc3ccccc3oc2=O)cc1NC(=O)c1ccc([N+](=O)[O-])o1	Autofluor counter 23372
C=CCn1c(COc2ccccc2-c2ccccc2)nnc1SCC(=O)NC(=O)NCc1ccco1	Autofluor counter 21241
O=C(Nc1ccnn1C1CCN(C(=O)CCc2ccc(F)cc2)CC1)C1CCOC1 (centres undefined)	none
COc1ccccc1NC(=O)Cc1noc(CSc2nnc(N)s2)n1	none
COC(=O)c1nc(NC(=O)c2ccccc2Cl)n[nH]1	Autofluor counter 22352
COc1ccc(CC(C)N2CCN(Cc3ccccc3)CC2)c(OC)c1 (centres undefined)	Autofluor counter 18004
COc1ccc(NC(=O)c2noc3c2CCC3)cc1	none
CCC(Oc1ccccc1)C(=O)Nc1ccc(S(=O)(=O)NCC2CCCO2)cc1 (centres undefined)	Autofluor counter 20336
COc1ccc(OCCCC(=O)N(C)CC(=O)Nc2ccccc2Cl)cc1	none
CCCCc1cc(=O)oc2cc(C)cc(OCC(=O)NC(Cc3ccc(Cl)cc3)C(=O)O)c12 (centres undefined)	none
O=C(CCc1ccc(S(=O)(=O)NCCc2ccccc2)cc1)NCc1ccc2c(c1)OCO2	Autofluor counter 24716
C#CCOC(=O)Nc1cccn(Cc2c(Cl)cccc2Cl)c1=O	Autofluor counter 16958
